From PubChem BioAssay (NCATS)
Records with an inconclusive call do not appear. Where a call stands in place of a potency, no number is given. Values without a mark were called inactive. Activity calls are given as the source filed them. Calls come from the whole dose curve; as a rule, active = well fitted inhibition curve with a large enough effect; inconclusive = small, poorly fitted or top-dose-only effect; inactive = flat fitted curve, though single readings scatter. Where a SMILES comes first, the peptide text is derived from it. [ ]: non-standard residue; d: D form. ξ: configuration not given here. ξPhe(βξ-Me) = CC(c1ccccc1)C(N)C(=O)O; GABA = NCCCC(=O)O

What follows are compounds tested against Calcium and integrin-binding protein 1 (Homo sapiens) (UniProt Q99828) (assay: Primary qHTS for Identification of Calcium Integrin Binding Protein 1 (CIB1) Competitor (AID 1508620;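 note: GST tagged CIB1 binding a fluorescein labelled alphaIIb integrin peptide tracer; top concentration of the series differs between compounds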)). Conditions: CIB1-GST / FITC-alphaIIb peptide fluorescence polarization; series mostly up to 57.7 µM.
Calcium and integrin-binding protein 1 (Homo sapiens), sequence (Q99828 whole entry, looked up): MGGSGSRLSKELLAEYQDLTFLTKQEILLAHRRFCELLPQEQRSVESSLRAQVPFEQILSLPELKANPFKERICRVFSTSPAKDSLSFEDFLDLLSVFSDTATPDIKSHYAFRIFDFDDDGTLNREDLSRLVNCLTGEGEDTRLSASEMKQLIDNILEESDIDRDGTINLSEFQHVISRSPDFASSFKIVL
Procedure, shortened: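 Fluorescence polarization competition: CIB1-GST (1 uM final) preincubated with compound 15 min at room temperature, then FITC-labeled alphaIIb peptide (100 nM final) added for another 15 min. Polarization read at Ex 480/Em 540.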

Compound	Potency	activity change, negative = inhibition
C=C[C@H]1[C@H](O[C@@H]2O[C@H](CO)[C@@H](O)[C@H](O)[C@H]2O)OC=C2C(=O)OCC[C@]21O	inactive	–
CC(C)CC1NC(=O)C(C(C)c2ccccc2)NC(=O)C(C(C)C)NC(=O)C(C)NC(=O)CCCNC(=O)C(Cc2c[nH]c3ccccc23)NC(=O)C(C)NC1=O (stereo not drawn) (cyclo([GABA]AV[ξPhe(βξ-Me)]LAW); configuration not given here)	inactive	–
COc1ccc(C(OC2OC(CO)C(O)C(O)C2O)C(C)O)cc1 (centres undefined)	inactive	–
COC(=O)C1=COC(O[C@@H]2O[C@H](CO)[C@@H](O)[C@H](O)[C@H]2O)/C(=C\COC(=O)c2ccc(OC3OC(CO)C(O)C(O)C3O)c(OC)c2)C1CC(=O)OCCc1ccc(O)cc1 (some centres undefined)	inactive	–
O=C(/C=C/c1ccc(O)cc1)OC[C@H]1O[C@@H](OC(=O)/C=C/c2ccccc2)[C@H](O)[C@@H](O)[C@@H]1O	inactive	–
CCC(=O)N[C@@H]1Cc2ccccc2[C@H](c2ccccc2)C1	inactive	–
O=C(NCC(=O)N1CC[C@H](NC2CCC(O)(c3ccc(-c4ncccn4)cn3)CC2)C1)c1cccc(C(F)(F)F)c1 (some centres undefined)	inactive	–
C=CC1C(O[C@@H]2O[C@H](CO)[C@@H](O)[C@H](O)[C@H]2O)OC=C(C(=O)OC)C1Cc1nccc2c1[nH]c1ccccc12 (some centres undefined)	inactive	–
C[C@@H]1O[C@@H](O[C@@H]2[C@@H](O)[C@H](O[C@@H]3[C@@H](O)[C@@H](O)[C@H](O[C@H]4[C@H](OC(=O)[C@]56CCC(C)(C)C[C@H]5C5=CCC7[C@@]8(C)C[C@H](O)[C@H](O[C@@H]9O[C@@H](C)[C@H](O)[C@@H](O)[C@H]9O)[C@@](C)(CO)C8CC[C@@]7(C)[C@]5(C)C[C@H]6O)O[C@H](C)[C@H](O)[C@@H]4O)O[C@H]3C)OC[C@H]2O)[C@H](O)[C@H](O)[C@H]1O (some centres undefined)	–	1.34% [at 12.4 µM]
